High-throughput results deposited in PubChem by several laboratories.
The list is not random: actives were taken first. Their share in the collection is about 3.4%.
Mcl-1 Bim block: disrupts Bim peptide binding to human Mcl-1; 0.1% of 190,000 active; AID 1009; inhibition, % at 10 µM; Bead-based flow cytometry, Bim peptide-Mcl-1 binding; in the data active = inhibition above about 40%;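 note: 0% = no compound tracer wells and 100% = peptide blocker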
Target sequence (Q07820 whole entry, looked up): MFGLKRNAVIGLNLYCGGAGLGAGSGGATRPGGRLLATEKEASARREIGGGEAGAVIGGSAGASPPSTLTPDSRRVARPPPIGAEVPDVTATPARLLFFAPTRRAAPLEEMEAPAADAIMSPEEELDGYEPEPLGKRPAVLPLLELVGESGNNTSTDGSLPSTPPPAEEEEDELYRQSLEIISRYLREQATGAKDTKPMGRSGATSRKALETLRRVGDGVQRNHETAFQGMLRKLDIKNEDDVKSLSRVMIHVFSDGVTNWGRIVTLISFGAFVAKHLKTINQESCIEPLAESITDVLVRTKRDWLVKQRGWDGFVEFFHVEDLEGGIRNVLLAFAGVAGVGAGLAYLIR
Mcl1 Bid PPI: disrupts binding of human Mcl-1 to Bid peptide; Q07820; TR-FRET Mcl-1/Bid-Dy647 peptide binding, 1536-well; inhibition, % at 21.7 µM; 0.97% of 220,000 active; AID 1021;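 active = compounds that cut the binding signal by more than half at the single screening dose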;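 note: His-tagged Mcl-1 with europium anti-His antibody binding Bid BH3 peptide; 0% = Mcl-1 plus peptide wells and 100% = peptide-only wells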
14-3-3 Bad inh: disrupts binding of bovine 14-3-3 zeta to phospho-Bad peptide | P63103 | TR-FRET 14-3-3zeta/Dy647-pBad peptide displacement, 1 h | inhibition, % at 21.7 µM | 0.71% of 220,000 active | AID 781;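 active = inhibition above about 70%, limit read from the data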;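 note: 0% = full 14-3-3 plus peptide FRET controls and 100% = background without 14-3-3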
NCF1 inh: p47phox (human) inhibition. p47phox/p22phox peptide binding, fluorescence polarization, 2 h. inhibition, % at 24.7 µM. 0.53% of 220,000 active;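 active = inhibition above about 30%, limit read from the data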;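 note: 0% = p47phox with labelled peptide and 100% = labelled peptide alone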
Target sequence (P14598 whole entry, looked up): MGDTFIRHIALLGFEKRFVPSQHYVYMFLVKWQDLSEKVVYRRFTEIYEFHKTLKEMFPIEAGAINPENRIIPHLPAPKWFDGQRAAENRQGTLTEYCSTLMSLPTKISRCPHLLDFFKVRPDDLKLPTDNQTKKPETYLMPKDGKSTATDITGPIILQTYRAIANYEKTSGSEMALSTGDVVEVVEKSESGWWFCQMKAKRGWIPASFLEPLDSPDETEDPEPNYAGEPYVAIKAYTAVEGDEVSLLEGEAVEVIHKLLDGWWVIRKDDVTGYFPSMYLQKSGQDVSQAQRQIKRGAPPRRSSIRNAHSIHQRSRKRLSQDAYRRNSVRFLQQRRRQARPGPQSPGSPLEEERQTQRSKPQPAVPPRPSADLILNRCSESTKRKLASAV
Calpain2 inh: blocks pig calpain II enzyme activity. 0.37% of 220,000 active. AID 1236. inhibition, % at 16 µM. purified calpain II, fluorogenic peptide substrate, 30 min;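 active = inhibition above about 50%, limit read from the data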
Mcl1 Noxa PPI: Mcl-1/Noxa interaction inhibition | inhibition, % at 21.7 µM | Q07820 | 1.5% of 220,000 active | TR-FRET Mcl-1/Noxa peptide binding, 2 h;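 active = compounds that cut the protein-peptide binding signal by more than 50% relative to plate controls in a single-dose test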;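 note: His-tagged Mcl-1 with rhodamine Noxa BH3 peptide and terbium anti-His antibody; 0% = Mcl-1 plus Noxa peptide wells and 100% = peptide-only wells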
* hit, by the source's call; . = not tested or not shown.

SMILES | Mcl-1 Bim block | Mcl1 Bid PPI | 14-3-3 Bad inh | NCF1 inh | Calpain2 inh | Mcl1 Noxa PPI
CC(C)NC(=O)/C(=C/c1cn(-c2ccccc2)nc1-c1cccc([N+](=O)[O-])c1)NC(=O)c1ccccc1 | -6.0 | -0.9 | -15.0 | -0.9 | -6.8 | 5.2
CC(C)c1nc(C(=O)N2CCCC(CCC(=O)N(C)CCc3ccccn3)C2)cs1 (stereo unspecified) | 0.0 | -4.7 | -1.9 | 0.2 | 1.9 | 1.3
OC(CNC1CCCc2ccccc21)COc1ccc2ccccc2c1 (stereo unspecified) | -2.0 | 52.3* | 40.5 | -12.0 | 2.6 | 43.5
COC(=O)CCN(C(=O)c1ccc2c(c1)OCO2)c1ccccn1 | -2.0 | -4.2 | -1.6 | -13.2 | 1.9 | -11.0
Cc1ccc(C(=O)N2CCCC2)cc1S(=O)(=O)Nc1cccc(C)c1C | 1.0 | -20.7 | -11.0 | -12.3 | -6.0 | -7.7
Cc1cc(NC(=O)Cc2c(F)cccc2Cl)no1 | 0.0 | -11.0 | -1.7 | -5.0 | 3.7 | -12.2
Oc1c(C(c2ccc(Cl)cc2)N2CCCC2)cc(Cl)c2cccnc12 (stereo unspecified) | -1.0 | 73.3* | 4.6 | -5.1 | -62.5 | 21.6
CC(C)Cn1c(N)c(C(=O)COC(=O)c2ccccc2Cl)c(=O)n(C)c1=O | 0.0 | -8.6 | 0.4 | -0.2 | 43.2 | 61.3*
COc1cc(/C=C2/SC(=S)NC2=O)ccc1OS(=O)(=O)c1ccc(C)cc1 | -10.0 | 81.5* | 20.9 | -57.9 | 62.9* | 97.6*
FC(F)(F)c1cccc(NC(=S)N(CCCN2CCCC2)Cc2cccn2Cc2ccc(Cl)cc2)c1 | -4.0 | -36.9 | 12.2 | 35.4* | 4.1 | 6.2
CN(C)S(=O)(=O)c1cccc(NC(=O)CN2C(=O)NC(CCc3ccccc3)C2=O)c1 (stereo unspecified) | 0.0 | -1.7 | -9.0 | -10.6 | -30.4 | 6.2
O=C(COC(=O)c1ccc(Br)o1)Nc1ccc(S(=O)(=O)N2CCCC2)cc1 | -4.0 | 60.3* | 0.4 | -20.7 | -16.4 | 43.9
CCCCCc1nc2c(=O)[nH]c3ccccc3c2o1 | 0.0 | -18.7 | 4.1 | -1.7 | 1.8 | 76.8*
COc1ccc(S(=O)(=O)NCc2ccc(F)cc2)cc1OC | 2.0 | -8.9 | -0.4 | -22.2 | 22.7 | -7.8
Cc1cc(C)n2nc3nc(N4CCCCC4)nc(-c4ccco4)c3c2n1 | 1.0 | -23.2 | 0.6 | -22.0 | -187.3 | 66.5*
COc1ccc(Nc2ccc(S(=O)(=O)N3CCCCC3)cc2[N+](=O)[O-])cc1 | 0.0 | -6.5 | 85.4* | 0.4 | 28.3 | 14.8
COc1cc(/C=C(\C#N)c2[nH]nc(N)c2C#N)cc(OC)c1O | 0.0 | 11.6 | -13.8 | -67.7 | -25.7 | 56.4*
COc1cc(COCC(O)CN2CCc3ccccc3C2)cc(OC)c1OC (stereo unspecified) | 2.0 | -36.7 | -8.0 | -1.9 | -23.7 | 11.6
CN(C)CCNC(=O)c1cc2sc3ccccc3c2s1 | -2.0 | -6.0 | -17.3 | -6.8 | -53.9 | 19.6
COc1cccc(C2C3=C(N=c4s/c(=C\c5ccc(OCC(=O)O)cc5)c(=O)n42)c2ccccc2CC3)c1 (stereo unspecified) | . | 21.7 | 69.3 | -34.1 | -9.2 | 71.0*
CN1CCN(c2cc3c(c4c2[nH]c2ccccc24)C(=O)CC(C)(C)C3)CC1 | 1.0 | -13.2 | 4.0 | -20.2 | -362.2 | 54.3*
Cc1ccc2c(c1)C(CCN)C(=O)N2Cc1ccccc1 (stereo unspecified) | 0.0 | -0.6 | 0.4 | 0.0 | 26.4 | 12.3
COC(=O)c1c(NC(=O)c2cnccn2)sc2c1CCC2 | 0.0 | 96.7* | -0.9 | -1.0 | -18.1 | 13.9
COC(=O)C1=C(C)N(C2CCCCC2)C(=O)/C1=C\c1cccs1 | 0.0 | -10.3 | -4.0 | 2.5 | -3.9 | -4.5
Cc1cc(C)c(NS(=O)(=O)c2ccc3c(c2)NC(=O)CC(=O)N3)c(C)c1 | -3.0 | -4.9 | -15.4 | -6.3 | -10.8 | 6.5
SMILES | Mcl-1 Bim block | Mcl1 Bid PPI | 14-3-3 Bad inh | NCF1 inh | Calpain2 inh | Mcl1 Noxa PPI
CCOc1ccc(/C=N/NC(=O)c2cc(-c3cccn3C)n[nH]2)cc1 | -4.0 | -63.5 | -2.5 | 2.2 | 14.2 | 9.1
O=[N+]([O-])c1cc(/C=N/n2cnnc2)ccc1N1CCCC1 | 1.0 | 46.0 | -3.9 | -8.5 | 62.1* | 8.8
COc1cc(/C=N/NC(=O)c2nc3ccccn3c2C)cc(OC)c1O | 4.0 | -28.7 | -12.5 | -6.7 | -23.0 | 35.5
COc1ccc(CCNC(=O)COC(=O)COc2ccc(C#N)cc2)cc1 | -2.0 | -7.8 | 0.7 | -0.6 | 9.5 | 5.9
CCN(CC)C(=O)C(=O)c1cccn1-c1c(Cl)cccc1C#N | 0.0 | -9.2 | -1.2 | -0.2 | 18.4 | 5.5
CC(C)N1CCN(Cc2cccc(-n3cccn3)c2)CC1CCO (stereo unspecified) | -2.0 | -0.1 | -3.3 | -8.1 | -0.6 | -3.1
Cc1nn(Cc2ccc(Cl)cc2Cl)c(C)c1NC(=O)c1nn(C)cc1Cl | -1.0 | -2.8 | 22.3 | -9.6 | 59.7* | 5.3
CSc1ccccc1NC(=O)c1cc(-c2cccnc2)nc2ccc(Br)cc12 | 0.0 | 63.6* | 88.6* | 30.8* | -123.8 | 49.0
COc1cc(N2CCCC2)c(OC)cc1/C=C(/C#N)c1ccc(F)cc1 | -9.0 | -5.4 | -4.4 | -14.5 | -9.7 | 72.1*
Cc1ccc(C(=O)OC/C(O)=C(\C#N)c2nc3ccccc3[nH]2)cc1S(=O)(=O)N1CCOCC1 | -2.0 | -27.9 | -1.7 | -43.8 | -78.6 | -18.4
O=C(O)CC1(CC(=O)Nc2cc3ccccc3cn2)CCCCC1 | . | -21.2 | -0.8 | -2.6 | -15.3 | -18.5
COc1ccc(/C=C/C(=O)c2cc(Br)ccc2O)cc1OC | 0.0 | -23.0 | -0.8 | -7.1 | -18.4 | 13.7
CN1CCN(CC(=O)Nc2ccc([N+](=O)[O-])cc2Br)CC1 | -1.0 | -22.6 | 6.5 | -3.0 | -14.2 | 17.6
CCCC(c1nnnn1CS(=O)(=O)c1ccc(C)cc1)N1CCN(CC)CC1 (stereo unspecified) | 2.0 | 1.2 | 2.2 | 5.8 | 17.9 | 9.4
COc1ccc(CNC(=O)c2c(F)c(F)c(F)c(F)c2F)cc1 | -5.0 | -11.5 | -14.2 | 7.1 | -0.9 | -6.4
Cc1nnc(NC(=O)CSc2ccc3nnc(-c4cccnc4)n3n2)s1 | 0.0 | -15.7 | -5.3 | 1.9 | -51.8 | 16.3
O=C(CSc1nc2ccccc2c(=O)n1-c1ccccc1Cl)Nc1cccc(S(=O)(=O)N2CCOCC2)c1 | -1.0 | -33.7 | -4.1 | -42.0 | -60.2 | -15.8
N#C/C(=C(/O)COC(=O)CCc1ccc(S(=O)(=O)N2CCOCC2)cc1)c1nc2ccccc2[nH]1 | 3.0 | -23.9 | -6.9 | -48.5 | -241.2 | 61.9*
CCCCNC(=O)c1c(N)n(/N=C/c2ccccn2)c2nc3ccccc3nc12 | -3.0 | 31.7 | 81.1* | 10.0 | -194.3 | 32.4
Cc1ccc(NC(=S)N(CCCN2CCCC2)Cc2cccn2Cc2ccc(Cl)cc2)cc1Cl | 0.0 | -2.8 | 24.6 | 34.9* | 21.5 | 4.7
Cn1c(=S)c2[nH]c(SCCN3CCCC3)nc2n(C)c1=O | . | -164.5 | 3.2 | 44.5* | 7.6 | 2.5
O=C(/C(=N/N=C/c1ccc(O)c(O)c1O)c1ccccc1)c1ccccc1 | -1.0 | -19.0 | -5.6 | -39.7 | 9.8 | 51.8*
O=C(CN1CCN(c2cccc(C(F)(F)F)c2)CC1)Nc1cccc(C(F)(F)F)c1 | 5.0 | 11.6 | 74.5* | -2.7 | 28.1 | 13.0
